Assay results reported in PubChem BioAssay AID1259313 (Sanford-Burnham Center for Chemical Genomics, 2017).
Hit rate of the full screen: of about 340,000 compounds, about 8,500 (2.5%) were called active. The sample holds actives, similar compounds and a random draw of the others, so the mix is not that of the screen.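 Rule for the calls: active = melting temperature shift of at least 10% of the positive control shift, at one fixed dose; inactive = the rest.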

Each molecule was assayed on Glutamate receptor ionotropic, NMDA 3A (GRIN3A) ligand-binding domain (assay: NR3A LBD thermal stabilization by compounds – biophysical, differential scanning fluorimetry, uHTS, primary screen (AID 1259313)). Conditions: at 25 µM, hits give high values, 0% = protein alone, 100% = glycine-bound protein.

SMILES	Tm shift relative to glycine control
CC(=O)[C@@]12O[C@@H]1C[C@H]1[C@@H]3CC[C@H]4C[C@@H](O)CC[C@]4(C)[C@H]3CC[C@@]12C	0% (inactive)
Cc1nc2ccccc2c(=O)n1NC(=O)c1ccc(Cl)c([N+](=O)[O-])c1	0.49% (inactive)
CC(C)(C)n1nc2c(c1NC(=O)c1ccc(S(=O)(=O)N3CCCC3)cc1)CS(=O)C2 (centres undefined)	0.18% (inactive)
Cc1cccc(NC(=O)Nc2cccc(Oc3c(F)c(F)c(F)c(F)c3F)c2)c1	29.1% (active)
O=C(CCC(=O)NNc1nc2ccccc2c2nc(-c3ccccc3)nn12)NCCCN1CCCC1=O	0.34% (inactive)
O=C(NC(Cc1ccc(O)cc1)C(=O)O)/C(=C/c1ccccc1)NC(=O)c1ccccc1 (centres undefined)	-1.28% (inactive)
O=C(NCc1cccs1)c1cc(-c2ccccn2)nc2ccc(Br)cc12	-0.39% (inactive)
CCN(CC)C(=O)CSC(Nc1cccc(F)c1)=C(C#N)C#N	11.7% (active)
Cc1c(Nc2nc3ccccc3nc2NS(=O)(=O)c2cccs2)c(=O)n(-c2ccccc2)n1C	0.52% (inactive)
CCC(=O)N(C)C(c1ccccc1Cl)c1nnnn1-c1c(C)cccc1C (centres undefined)	38.2% (active)
Cc1c(-c2ccccc2)n[nH]c1C(=O)N=Nc1c(O)[nH]c2ccccc12	13.9% (active)
COc1cc(C2c3cc4c(cc3C(O)C3COC(=O)C23)OCO4)cc(OC)c1OC (centres undefined)	0.33% (inactive)
O=C(Nc1sc2c(c1C(=O)O)CCC2)c1ccccc1F	1.58% (inactive)
C[C@H](NC(=O)C1CC(=O)N(c2ccc3c(c2)OCCO3)C1)C(=O)N1CCC(C(=O)O)CC1 (some centres undefined)	-0.91% (inactive)
O=C(Nc1ccccc1)c1ccc2nsnc2c1	1.64% (inactive)
CN(C(=O)c1cccc(NC(=O)Cc2ccc(NC(=O)C3CCCN(C(=O)C4CC4)C3)cc2)c1)C1CC1 (centres undefined)	1.17% (inactive)
Cc1sc(NC(=O)c2ccc3ncsc3c2)c(C(N)=O)c1C	28.4% (active)
O=c1c2ccccc2nc2n1C(CSCc1cccc(C(F)(F)F)c1)CS2 (centres undefined)	16.1% (active)
CCn1c(SCc2cccc(C(=O)O)c2)nnc1-c1ccc(Cl)cc1	-0.55% (inactive)
CCOC(=O)c1ccc(NC(=O)CS(=O)(=O)c2cn(CC)c3ccccc23)cc1	-11.8% (inactive)
O=C(/C=C/c1ccco1)Nc1cccc(-c2nc3ccccc3[nH]2)c1	22.5% (active)
Cc1cccc(Nc2nc3c(S(=O)(=O)c4ccccc4)nnn3c3ccccc23)c1C	1.31% (inactive)
COc1cc(CO)c(C2(CO)CCCC2)cc1OC	-9.65% (inactive)
Cc1ccc(N(C(=O)C(F)(F)F)C(C(=O)NC2CCCCC2)c2ccncc2)cc1C (centres undefined)	-1.17% (inactive)

SMILES	Tm shift relative to glycine control
CC(=NNC(=S)N1CCCCCC1)c1ccccn1	1.26% (inactive)
COc1ccc2oc(-c3cccc(NC(=O)CSc4ccc(Cl)cc4)c3)nc2c1	13.7% (active)
CC(=O)n1c(C=Nc2ccccc2)c(O)c2ccccc21	0.18% (inactive)
Cc1ccc(CNC(=O)CCNS(=O)(=O)c2cccc3nonc23)cc1	17.3% (active)
CNC(=S)N/N=C/c1cn(Cc2ccc(C)cc2)c2ccccc12	-1.66% (inactive)
COCCNC(=O)Nc1ccc2nc(-c3ccco3)c(-c3ccco3)nc2c1	-1.95% (inactive)
O=C(Nc1cc(S(=O)(=O)Nc2ccc(Cl)cc2)ccc1O)c1ccc(F)cc1F	37.7% (active)
Cc1ccc(CNC(=O)[C@@H](NC(=O)Cc2ccccc2)C(C)C)cc1	-6.13% (inactive)
COC(=O)Cn1cnc2scc(-c3ccc(C)c(C)c3)c2c1=O	0% (inactive)
Cc1ccc(NC(=O)Nc2ccccc2)c(Br)c1	-0.75% (inactive)
Cc1c(NS(=O)(=O)c2cccc(C(=O)Nc3ccc(SC(F)F)cc3)c2)c(=O)n(-c2ccccc2)n1C	-4.82% (inactive)
O=C1NC(c2ccncc2)Nc2sc3c(c21)CCCC3 (centres undefined)	0.51% (inactive)
Cc1cc(NS(=O)(=O)c2ccc(NC(=S)NC(=O)c3ccc(F)cc3Cl)cc2)no1	0.87% (inactive)
COc1ccc(NC(=O)NCCN2CCN(c3ccc(C)cc3)CC2)c(Cl)c1	-3.16% (inactive)
Cc1onc(-c2ccccc2Cl)c1C(=O)OCC(=O)c1ccccc1	-1.07% (inactive)
CC1CCN(C2=NC(=O)/C(=C/c3ccc(O)cc3)S2)CC1	-0.54% (inactive)
CSc1cc(C)[nH]c(=O)n1	1.65% (inactive)
Cc1ccc(NC(=O)CSCC(=O)N2CCOCC2)cc1	1.21% (inactive)
O=C(CC1C(=O)NCCN1CC(c1ccccc1)c1ccccc1)NCC1CCOCC1 (centres undefined)	3.8% (inactive)
CCOc1cc2[nH]c(=S)n(Cc3ccc(C(=O)N4CCN(C)CC4)cc3)c(=O)c2cc1OCC	-2.77% (inactive)
C/C=C/C(=O)OCc1csc(CC(=O)Nc2ccccc2C)n1	-1.3% (inactive)
C=CCN1C(=O)C(O)(CC(=O)c2ccc(Cl)cc2)c2ccccc21 (centres undefined)	-2.1% (inactive)
O=C(O)CCCC(=O)Nc1ccccc1-n1ccnc1	-2.48% (inactive)
CC(C)OC(=O)c1ccc(COc2ccc3ccc(=O)oc3c2)o1	1.19% (inactive)

SMILES	Tm shift relative to glycine control
CN(C)c1ccc(NC(=S)N(CCc2ccccc2)C2CC(=O)N(c3c(Cl)cccc3Cl)C2=O)cc1 (centres undefined)	-2.73% (inactive)
CCCCOC(=O)Cn1c(=O)n(CC(=O)OCCCC)c2cc(C)ccc21	10.7% (active)
CCCCOC(=O)Nc1sc2nc(C)cc(C)c2c1-n1cccc1	11% (active)
CC(NC(=O)Nc1ccccc1)c1ccccc1 (centres undefined)	-5.71% (inactive)
CC(C)CNS(=O)(=O)c1ccc(C(=O)Nc2ccc3c(c2)OCO3)cc1	-0.27% (inactive)
CCc1cccc(NC(=O)CCNS(=O)(=O)c2cccc3nonc23)c1	-1.5% (inactive)
O=C(Nc1cc(S(=O)(=O)N2CCOCC2)ccc1Cl)c1cc(=O)c2ccccc2o1	0.31% (inactive)
O=C(NC(Nc1nc2ccc([N+](=O)[O-])cc2s1)(C(F)(F)F)C(F)(F)F)c1ccccc1	6.26% (inactive)
O=C(NCc1ccccn1)C1CCN(S(=O)(=O)c2ccc(Br)cc2)CC1	-1.11% (inactive)
CCN(C(=O)COC(=O)c1ccc(COc2ccc3c(C)cc(=O)oc3c2)cc1)C1CCS(=O)(=O)C1 (centres undefined)	2.72% (inactive)
Cc1csc(NC(=O)CSc2nc(=O)cc(N)n2-c2ccc(F)cc2)n1	-0.09% (inactive)
O=C(O)c1ccccc1/C=N/Nc1ccc(S(=O)(=O)Nc2ccc(Cl)cc2)cc1[N+](=O)[O-]	9.21% (inactive)
O=C(CSc1nnc(COc2ccc(Cl)cc2)n1Cc1ccco1)N1CCNC1=O	14.1% (active)
COc1cc(OC)cc(C(=O)Nc2ccc(-c3nc4ccccc4o3)c(O)c2)c1	35.4% (active)
COc1ccc(C(CNC(=O)c2cccc(S(=O)(=O)Nc3ccccc3Cl)c2)N2CCOCC2)cc1 (centres undefined)	15.6% (active)
CCOc1ccc(CN2CCN(CCCc3ccccc3)C(CCO)C2)cc1 (centres undefined)	0.91% (inactive)
C/C=C(/C)C(=O)O[C@@H]1c2cc3c(c4c2[C@@]2(CO4)C(=O)C(OC)=C(OC)C=C2C[C@@H](C)[C@H]1C)OCO3	0.32% (inactive)
Cc1nn(-c2ccccc2)c(C)c1/C=C/C(=O)OC(C)C(N)=O (centres undefined)	-7.09% (inactive)
CCOC(=O)N1CCN(C(=O)CSc2nnc(-c3c[nH]c4ccccc34)n2CCOC)CC1	0.55% (inactive)
Cc1cccc(C)c1OCC(=O)NC(Cc1c[nH]c2ccccc12)C(=O)O (centres undefined)	0.33% (inactive)
COc1ccc(-n2cnnc2SCC(=O)Nc2cccc([N+](=O)[O-])c2)cc1	-0.86% (inactive)
CC(C)Oc1ccc(CC(=O)NNC(=S)Nc2ccc(Br)cc2)cc1	-3.79% (inactive)
O=C(Cc1coc2ccc3ccccc3c12)NCc1cccs1	-3.17% (inactive)
Cc1nc2ccc(C(=O)N/N=C/c3ccc(O)cc3)cc2[nH]1	-4.58% (inactive)

SMILES	Tm shift relative to glycine control
COc1ccc2c(CC(=O)OCC(=O)NC(N)=O)coc2c1	-1.31% (inactive)
O=C(NCCc1ccccc1Cl)C1CCC(=O)N(CCCc2ccccc2)C1 (centres undefined)	3.05% (inactive)
CC1=C(C)CC(C(=O)NC(C)CCc2ccccc2)C(C(=O)O)C1 (centres undefined)	-2.66% (inactive)
COc1ccc(Cl)cc1C=CC=Nc1ccc(S(N)(=O)=O)cc1	-9.77% (inactive)
CCOc1cnc(C(=O)NNC(=O)c2ccccc2Br)o1	-1.85% (inactive)
C=CCOc1ccc(/C=C2\SC(=S)N(CCC(=O)O)C2=O)cc1	1.33% (inactive)
Cc1cc(CN(C)C(=O)c2cc(COc3ccc(C)c(C)c3)on2)n[nH]1	-0.56% (inactive)
Brc1ccc(-c2csc(N/N=C/c3ccc4c(c3)OCO4)n2)cc1	23.4% (active)
O=C(/C=C/c1ccc(F)cc1)Nc1cccc(S(=O)(=O)Nc2cccc(C(F)(F)F)c2)c1	1.46% (inactive)
O=C(Nc1ccc2nc3n(c(=O)c2c1)CCCC3)c1ccc(Cl)nc1	-1.29% (inactive)
COc1ccccc1C1C(C#N)=C(N)Oc2c1c(-c1ccccc1)nn2-c1ccccc1 (centres undefined)	22.2% (active)
Cc1ccc(NC(=O)COc2ccc(-n3ccnc3)cc2)cc1Cl	-10.8% (inactive)
Cc1ccc(NC(=O)CCN2C(=O)c3ccccc3C2=O)cc1C	-0.19% (inactive)
COC(=O)Nc1sc2nc(C)cc(C)c2c1-n1cccc1	-4.15% (inactive)
C=CCSc1nnc(Cn2c(=O)sc3ccccc32)n1C	-0.55% (inactive)
O=C(NN=Cc1ccccc1)c1ccccc1	3.44% (inactive)
CC(C)(C)C(=O)Nc1cccc(-c2ccc[nH]2)n1	11.2% (active)
Cc1ccc(C(=O)N/N=C/c2cccc3ccccc23)cn1	-0.89% (inactive)
COc1cc(NC(=O)c2[nH]cnc2C(N)=O)cc(C(=O)Nc2cccc(C(F)(F)F)c2)c1	14.8% (active)
Cc1ccc(-n2nc3cc(C)c(NC(=O)c4cccnc4)cc3n2)cc1	-2.09% (inactive)
Cc1cccc(OCc2nnc(SCc3nc4cc(C(F)(F)F)ccc4c(=O)[nH]3)o2)c1	15.6% (active)
CCOc1ccc(NC(=O)Nc2cc(C)ccc2OC)cc1	-2.2% (inactive)
